Results as given in the supplement of paper PMC8866396.
± gives the standard deviation of the averaged measurements.

How the values were obtained:
IL-6-GFP PC-9GR = assay: cell viability (CCK-8 OD) relative to DMSO control (fraction of control); higher = more viable cells; conditions: compound concentration: 10 uM; treatment time: 48 h
In short: (§1)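 Each well's viability is its CCK-8 optical density divided by that of the vehicle control well. The cells, PC-9 and PC-9GR lung cancer lines overexpressing IL-6-GFP from a lentiviral construct, were seeded at 3000 cells/well in 96-well plates and exposed for 48 h to each compound of a purchased 510-compound library at a final 10 μM, in two independent replicates.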

IL-6-GFP PC-9 = assay: as above; conditions: compound concentration: 10 uM; treatment time: 48 h
In short: as §1

Structure (SMILES)	cell viability (IL-6-GFP PC-9GR)	cell viability (IL-6-GFP PC-9)
O=C(O)c1cc(-c2ccc(F)cc2F)ccc1O [Diflunisal]	0.789 ± 0.23	1.15 ± 0.15
C=CC(=O)N1CCCC(n2nc(-c3ccc(Oc4ccccc4)cc3)c3c(N)ncnc32)C1 (centres undefined)	0.572 ± 0.048	0.509 ± 0.18
COc1c2occc2cc2ccc(=O)oc12 [Methoxsalen]	0.933 ± 0.062	0.839 ± 0.23
COc1ccc(S(=O)(=O)N(C(C)=O)c2ccccc2/C=C/c2cc[n+]([O-])cc2)cc1	0.674 ± 0.091	0.753 ± 0.018
COc1cc2nccc(Oc3ccc(NC(=O)Nc4cc(C)on4)c(Cl)c3)c2cc1OC [Tivozanib (AV-951)]	0.792 ± 0.15	0.353 ± 0.036
CC(=O)OC1CCC2(C)C(CCC3(C)C2C(=O)C=C2C4C(C)C(C)CCC4(C)CCC23C)C1(C)C(=O)O (centres undefined)	0.941 ± 0.28	1.09 ± 0.16
Nc1ncn(C2OC(CO)C(O)C2O)c(=O)n1 (centres undefined) [Azacitidine]	1.04 ± 0.077	0.895 ± 0.15
COc1ccc2c(c1)c(CC(=O)OCC(=O)O)c(C)n2C(=O)c1ccc(Cl)cc1 [Acemetacin]	1.07 ± 0.14	0.954 ± 0.2
COc1cc(/C=C/C(=O)/C=C(O)/C=C/c2ccc(O)c(OC)c2)ccc1O [Curcumin]	1.36 ± 0.48	0.985 ± 0.12
O=C(O)CCc1nc(-c2ccccc2)c(-c2ccccc2)o1 [Oxaprozin]	0.9414 ± 0.0067	0.543 ± 0.2
CCCCC1(COC(=O)CCC(=O)O)C(=O)N(c2ccccc2)N(c2ccccc2)C1=O [Suxibuzone]	0.768 ± 0.21	1.07 ± 0.21
CNNCc1ccc(C(=O)NC(C)C)cc1.Cl [Procarbazine HCl]	1.02 ± 0.16	1.17 ± 0.042
